Screen size: about 39,000 compounds; about 3,300 (8.5%) were called active. What follows is part of a selection rich in actives, with near analogues and random picks from the rest.
What follows are molecules tested on HepG2 (assay: cytotoxicity call (relative viability < 0.9)). Conditions: 10 µM.
`[N-]=[N+]=Nc1ccc2[nH]ccc2c1` was tested, and the cytotoxicity call was “inactive”.
In the case of `O=C(O)C(Cl)Cl`, the cytotoxicity call is reported as “inactive”.
With `COC(=O)C1=CCCN(C)C1` the cytotoxicity call was “inactive”.
`CC(=O)c1c(O)cc(C)oc1=O` was tested, and the cytotoxicity call was “inactive”.
With `COc1ccc(OC(=O)N(C)C[C@H]2OCc3ccccc3-c3c(n(C)c4ccccc34)C(=O)N([C@H](C)CO)C[C@@H]2C)cc1` the cytotoxicity call was “inactive”.
With `N#C[C@H]1NCc2cnnn2-c2ccccc21` the cytotoxicity call was “inactive”.
For `COc1cc2c(c(OC)c1OC)-c1ccc(O)c(=O)cc1C(NC(C)=O)CC2` (stereo unspecified), the cytotoxicity call was “inactive”.
With `COC(=O)[C@]1(Cc2ccccc2N=[N+]=[N-])N=C(c2ccc(OCCCO)cc2)O[C@@H]1c1ccccc1CN=[N+]=[N-]` the cytotoxicity call was “inactive”.
With `O=c1[nH]c2ccccc2n1C1CCN(CCCC(c2ccc(F)cc2)c2ccc(F)cc2)CC1` the cytotoxicity call was “active”.
In the case of `CC(C)C[C@H](NC(=O)[C@H](CO)NC(=O)CNC(=O)[C@H](CC(C)C)NC(=O)[C@H](CCC(=O)O)NC(=O)[C@H](Cc1ccc(O)cc1)NC(=O)[C@H](CO)NC(=O)[C@H](CC(N)=O)NC(=O)[C@H](Cc1ccccc1)NC(=O)[C@H](CO)NC(=O)[C@@H](N)CSSC[C@H](N)C(=O)N[C@@H](Cc1ccc(O)cc1)C(=O)NCC(=O)N[C@@H](CCCNC(=N)N)C(=O)N[C@@H](CCCCN)C(=O)N[C@@H](CCCCN)C(=O)N[C@@H](CCCNC(=N)N)C(=O)N[C@@H](CCCNC(=N)N)C(=O)N[C@@H](CCC(N)=O)C(=O)N[C@@H](CCCNC(=N)N)C(=O)N[C@@H](CCCNC(=N)N)C(=O)N[C@@H](CCCNC(=N)N)C(=O)O)C(=O)O`, the cytotoxicity call is reported as “inactive”.
For `COc1ccc(N=[N+]=[N-])cc1`, the cytotoxicity call was “inactive”.
In the case of `COCCCNC(=O)[C@H]1N[C@H]2C[C@@H]1C[C@@H]2F`, the cytotoxicity call is reported as “inactive”.
In the case of `COC(=O)[C@]1(Cc2ccccc2CN=[N+]=[N-])N=C(c2ccc(OCCCO)cc2)O[C@@H]1c1ccccc1N=[N+]=[N-]`, the cytotoxicity call is reported as “active”.
With `O=C(O)C=CC(=O)O.c1ccc2nc(N3CCNCC3)ccc2c1` the cytotoxicity call was “active”.
For `C[C@H]1CN([C@@H](C)CO)C(=O)CCCn2cc(nn2)CO[C@@H]1CN(C)C(=O)Oc1cccc2ccccc12`, the cytotoxicity call was “inactive”.
With `C[N+]1(C)C2CC(OC(=O)C(CO)c3ccccc3)CC1C1OC12.[Br-]` (stereo unspecified) the cytotoxicity call was “inactive”.
In the case of `C#CC1(O)CCC2C3CCC4=CC(=O)CCC4(C)C3CCC21C` (stereo unspecified), the cytotoxicity call is reported as “active”.
`CCOCC(=O)N1CC[C@H]2CNC[C@H]21` was tested, and the cytotoxicity call was “inactive”.
`OCC[N+]12CN3CN(CN(C3)C1)C2` was tested, and the cytotoxicity call was “inactive”.
In the case of `C1CO[C@@]2(C1)CCNC2`, the cytotoxicity call is reported as “inactive”.
`C=CCc1ccc(OC)cc1` was tested, and the cytotoxicity call was “active”.
For `NC[C@H](CC(=O)O)c1ccc(Cl)cc1`, the cytotoxicity call was “inactive”.
`NC[C@@H](O)c1ccc(Br)cc1` was tested, and the cytotoxicity call was “inactive”.
`ClC(Cl)=C(c1ccc(Cl)cc1)c1ccc(Cl)cc1` was tested, and the cytotoxicity call was “inactive”.
For `COc1ccc(OC)c(CN)c1`, the cytotoxicity call was “inactive”.
With `COc1cc2c3cc1Oc1c(OC)c(OC)cc4c1[C@@H](Cc1cccc(c1)Oc1ccc(c(O)c1)C[C@@H]3N(C)CC2)N(C)CC4` the cytotoxicity call was “inactive”.
For `CC(C)[C@@]1(NC(=O)[C@H]2C[C@@H]3c4cccc5[nH]cc(c45)C[C@H]3N(C)C2)O[C@@]2(O)[C@H]3CCCN3C(=O)[C@@H](Cc3ccccc3)N2C1=O`, the cytotoxicity call was “inactive”.
For `CC=C(C)C(=O)OC1CC(OC(C)=O)C2(C(=O)OC)COC3C2C12COC(O)(C(=O)OC)C2C(C)(C12OC1(C)C1CC2OC2OC=CC21O)C3O` (stereo unspecified), the cytotoxicity call was “inactive”.
`CCCCCCCCCC(=O)O[C@@H]1[C@@H](C)[C@@]2(O)[C@@H](C=C(CO)C[C@]3(O)C(=O)C(C)=C[C@@H]23)[C@@H]2C(C)(C)[C@]12OC(=O)CCCCCCCCC` was tested, and the cytotoxicity call was “inactive”.
In the case of `COc1cc(C2c3cc4c(cc3C(O)C3COC(=O)C23)OCO4)cc(OC)c1OC` (stereo unspecified), the cytotoxicity call is reported as “active”.
`NNc1ccn([C@@H]2O[C@H](CO)[C@@H](O)[C@H]2O)c(=O)n1` was tested, and the cytotoxicity call was “inactive”.
`COc1ccc(OC(=O)N(C)C[C@H]2OCc3ccccc3-c3c(n(C)c4ccccc34)C(=O)N([C@H](C)CO)C[C@H]2C)cc1` was tested, and the cytotoxicity call was “inactive”.
In the case of `NCC[C@H](NC(=O)[C@@H](N)CCCNC(N)=N[N+](=O)[O-])C(N)=O.O=CC(F)(F)F`, the cytotoxicity call is reported as “inactive”.
In the case of `CC(=O)[O][Cd][O]C(C)=O`, the cytotoxicity call is reported as “inactive”.
`Cc1nnc([C@H]2CCCNC2)o1` was tested, and the cytotoxicity call was “inactive”.
For `[NH2][Pt]1([NH2])[O]C(=O)C2(CCC2)C(=O)[O]1`, the cytotoxicity call was “inactive”.
`O=C(CCCN1CCC2(CC1)C(=O)N(Cc1cccc(F)c1)CN2c1ccccc1)c1ccc(F)cc1` was tested, and the cytotoxicity call was “active”.
For `CC(=O)c1c(O)c(C)c(O)c(Cc2c(O)c3c(c(C(=O)/C=C/c4ccccc4)c2O)OC(C)(C)C=C3)c1O`, the cytotoxicity call was “inactive”.
With `CC(C)C12OC1C1OC13C1(C)CCC4=C(COC4=O)C1CC1OC13C2O` (stereo unspecified) the cytotoxicity call was “active”.
In the case of `O=[N+]([O-])c1c(NCCO)ccc2nonc12`, the cytotoxicity call is reported as “inactive”.
With `COC(=O)[C@H]1[C@H](CO)[C@H]2Cn3c(ccc(C4=CCCC4)c3=O)[C@@H]1N2S(=O)(=O)c1cn(C)cn1` the cytotoxicity call was “inactive”.
With `O=C1NC(=S)NC(=O)C1=Cc1ccccc1` the cytotoxicity call was “inactive”.
For `C[C@H]1CN([C@@H](C)CO)C(=O)CCCn2cc(nn2)CO[C@@H]1CN(C)C(=O)Oc1ccc2ccccc2c1`, the cytotoxicity call was “inactive”.
With `CC1(C)C(O)CC(O)C2(C)C1CC(=O)C1(C)C2CCC2(C)C(c3ccoc3)OC(=O)C3OC321` (stereo unspecified) the cytotoxicity call was “inactive”.
In the case of `CC(C)(C)[C@]1(O)C[C@@H]2OC(=O)C[C@@]23C(=O)O[C@@H]2OC(=O)[C@H](O)[C@]213`, the cytotoxicity call is reported as “inactive”.
With `C[C@@H]1C(=O)NC[C@H]2CN(CC3CC3)C[C@@H]21` the cytotoxicity call was “inactive”.
For `NC(=O)N1C[C@@H]2C[C@H]1CN2`, the cytotoxicity call was “inactive”.
With `Cc1noc(C)c1C(=O)N1C[C@@H]2CCN[C@@H]2C1` the cytotoxicity call was “inactive”.
In the case of `CC(N)C(O)c1ccc(O)c(O)c1` (stereo unspecified), the cytotoxicity call is reported as “inactive”.
In the case of `NCCc1cccc(O)c1`, the cytotoxicity call is reported as “inactive”.
`CCN1C[C@]2(C)CC[C@H](O)[C@@]34[C@@H]5C[C@H]6[C@H](O)[C@@H]5[C@](O)(C[C@@H]6OC)[C@](O)([C@@H](OC)[C@H]23)[C@@H]14` was tested, and the cytotoxicity call was “inactive”.
In the case of `O=c1[nH]c2cc(N3CCNCC3)ccc2o1`, the cytotoxicity call is reported as “active”.
For `CC(=O)Nc1ccc(CCN)cc1`, the cytotoxicity call was “inactive”.
With `CCNC(=O)[C@H]1O[C@H](n2cnc3c(N)ncnc32)[C@@H](O)[C@@H]1O` the cytotoxicity call was “inactive”.
With `C[C@@H](N)Cc1ccco1` the cytotoxicity call was “inactive”.
In the case of `CCn1cc2nc(N3CCNCC3)[nH]cc-2c1=O`, the cytotoxicity call is reported as “inactive”.
In the case of `CC(C)[C@@H](Br)C(=O)NC(N)=O`, the cytotoxicity call is reported as “inactive”.
For `O=C(Cc1ccccc1)c1ccccc1`, the cytotoxicity call was “inactive”.
`CCC(N)C(O)c1ccc(O)c(O)c1.Cl` (stereo unspecified) was tested, and the cytotoxicity call was “active”.
For `CN1CCN(CC2CC2)C(=O)C12CCNCC2`, the cytotoxicity call was “inactive”.
For `COC(=O)[C@]1(Cc2ccccc2N=[N+]=[N-])N=C(c2ccc(OCCCO)cc2)O[C@@H]1c1ccccc1N=[N+]=[N-]`, the cytotoxicity call was “active”.
For `CCN1C[C@H]2C[C@H](C(=O)NCC3CC3)[C@@H](C1)O2`, the cytotoxicity call was “inactive”.
For `Cn1ccnc1N1CCNCC1`, the cytotoxicity call was “inactive”.
In the case of `COc1ccc(OC)c(C(O)C(C)N)c1.Cl` (stereo unspecified), the cytotoxicity call is reported as “active”.
With `O=c1n(Cl)c(=O)n(Cl)c(=O)n1Cl` the cytotoxicity call was “inactive”.
With `O=C1C[C@@H](c2ccc(O)cc2)CN1` the cytotoxicity call was “inactive”.
`Cc1ccc2nc(CCN)[nH]c2c1` was tested, and the cytotoxicity call was “inactive”.
With `COC(=O)[C@@H]1C(=O)NC[C@H]1C(C)C` the cytotoxicity call was “inactive”.
In the case of `O=S(=O)(N[C@H]1CCO[C@]2(CCNC2)C1)C1CC1`, the cytotoxicity call is reported as “inactive”.
With `CN(C)C(=O)N[C@H]1CN[C@H]2CCCO[C@H]21` the cytotoxicity call was “inactive”.
`C#CCN(C)C(C)Cc1ccccc1.Cl` (stereo unspecified) was tested, and the cytotoxicity call was “inactive”.
With `COC(=O)NC(=S)Nc1ccccc1NC(=S)NC(=O)OC` the cytotoxicity call was “active”.
For `COc1ccc(OC(=O)N(C)C[C@H]2OCc3ccccc3-c3c(n(C)c4ccccc34)C(=O)N([C@@H](C)CO)C[C@H]2C)cc1`, the cytotoxicity call was “inactive”.
For `CN1C[C@H]2CN(Cc3nccn3C)C[C@H]2C1=O`, the cytotoxicity call was “inactive”.
For `Clc1ccc(Cl)cc1`, the cytotoxicity call was “inactive”.
With `NC[C@@H](CC(=O)O)c1ccc(Cl)cc1` the cytotoxicity call was “inactive”.
`Cc1nc2c(=O)n(C)c(=O)nc-2n(C)n1` was tested, and the cytotoxicity call was “active”.
`COC(=O)CC1=C(C(=O)OC)[C@]2(C(=O)Nc3ccccc32)C(C(=O)OC)C(=N)O1` (stereo partly specified) was tested, and the cytotoxicity call was “inactive”.
`O=C([O-])CCCO.[Na+]` was tested, and the cytotoxicity call was “inactive”.
With `CC(=O)OC(C)(C)/C=C/C(=O)C(C)(O)[C@H]1[C@H](O)C[C@@]2(C)[C@H]3CC=C4[C@@H](C[C@H](O)C(=O)C4(C)C)[C@]3(C)C(=O)C[C@]12C` (stereo partly specified) the cytotoxicity call was “active”.
`C[C@@H]1O[C@@H](O[C@@H]2C[C@@H](O)[C@]3(CO)[C@H]4[C@H](O)C[C@]5(C)[C@@H](C6=CC(=O)OC6)CC[C@]5(O)[C@@H]4CC[C@]3(O)C2)[C@H](O)[C@H](O)[C@H]1O` was tested, and the cytotoxicity call was “active”.
`CNc1ccc(C(=O)C[C@@H](O)CC[C@@H](C)[C@H]2OC(=O)C[C@@H](O)CC(=O)C[C@@H](O)C[C@@H](O)C[C@@H](O)C[C@@H](O)C[C@@]3(O)C[C@@H](O)[C@H](C(=O)OC)[C@@H](C[C@@H](O[C@@H]4O[C@H](C)[C@@H](O)[C@H](N)[C@@H]4O)\C=C/C=C\C=C/C=C\C=C/C=C\C=C/[C@@H]2C)O3)cc1` was tested, and the cytotoxicity call was “inactive”.
With `CN(C)C(=O)Oc1ccc[n+](C)c1.[Br-]` the cytotoxicity call was “active”.
With `N#Cc1cccnc1N1CCNCC1` the cytotoxicity call was “inactive”.
For `CNC(=O)Oc1ccc2c(c1)C1(C)CCN(C)C1N2C.O=S(=O)(O)O` (stereo unspecified), the cytotoxicity call was “active”.
`CN(C)C(=O)Oc1ccc[n+](C)c1` was tested, and the cytotoxicity call was “inactive”.
For `CN1C(=O)/C(=C/c2cn(CC(=O)N3CCOCC3)c3ccccc23)C(=O)NC1=S`, the cytotoxicity call was “inactive”.
For `CNC[C@@H](O)c1ccc(O)c(OC)c1`, the cytotoxicity call was “inactive”.
`COC(C)(C)CCC[C@H](C)C/C=C/C(C)=C/C(=O)OC(C)C` was tested, and the cytotoxicity call was “inactive”.
In the case of `C[C@@H]1CN([C@@H](C)CO)C(=O)CCCn2cc(nn2)CO[C@H]1CN(C)C(=O)Oc1ccc2ccccc2c1`, the cytotoxicity call is reported as “inactive”.
`Cl.Clc1ccc(C(OCCN2CCCCC2)c2ccccc2)cc1` (stereo unspecified) was tested, and the cytotoxicity call was “active”.

From the antibiotic and cytotoxicity screens of Wong et al. (2023)
